# Compound activity as filed in PubChem.
# USP28 block: blocks human USP28 ubiquitin-rhodamine cleavage. Q96RU2. hit rate 3% among 47,000. purified USP28, Ub-rhodamine cleavage fluorescence, 30 min. AID 1645857. inhibition, % at 25 µM
# USP8 inh: human USP8 deubiquitinase inhibition | P40818 | inhibition, % at 20 µM | hit rate 4.2% among 47,000 | purified USP8, Ub-rhodamine cleavage fluorescence, 30 min
# OTUD3 inh: human OTUD3 deubiquitinase inhibition; hit rate 0.7% among 47,000; inhibition, % at 25 µM; purified OTUD3, Ub-rhodamine fluorescence, 2 h; Q5T2D3
# USP30 block: human USP30 deubiquitinase inhibition | Q70CQ3 | purified USP30, Ub-rhodamine cleavage fluorescence | inhibition, % at 25 µM | hit rate 5.3% among 47,000 | AID 1645860
# USP17 block: blocks human USP17 ubiquitin-rhodamine cleavage | inhibition, % at 50 µM | A8MUK1 | purified USP17, Ub-rhodamine cleavage fluorescence, 3 h | hit rate 6.5% among 47,000 | AID 1645855
# Target sequence (A8MUK1 whole entry, looked up): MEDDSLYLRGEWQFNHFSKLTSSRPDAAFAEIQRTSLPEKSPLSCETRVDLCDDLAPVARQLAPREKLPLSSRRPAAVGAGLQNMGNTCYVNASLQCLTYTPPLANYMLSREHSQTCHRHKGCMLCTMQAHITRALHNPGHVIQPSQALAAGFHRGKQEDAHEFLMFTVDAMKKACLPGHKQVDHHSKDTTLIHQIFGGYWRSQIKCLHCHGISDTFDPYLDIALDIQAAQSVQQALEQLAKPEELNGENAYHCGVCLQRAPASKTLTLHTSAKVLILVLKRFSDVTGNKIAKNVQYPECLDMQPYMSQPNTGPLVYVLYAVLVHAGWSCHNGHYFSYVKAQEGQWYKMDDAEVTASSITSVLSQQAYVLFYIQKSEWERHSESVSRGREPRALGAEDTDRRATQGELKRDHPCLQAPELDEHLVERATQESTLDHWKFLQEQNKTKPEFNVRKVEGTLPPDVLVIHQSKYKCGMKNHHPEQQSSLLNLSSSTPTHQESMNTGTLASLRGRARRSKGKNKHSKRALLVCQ
# An asterisk follows results filed as active; i = inactive; / = not tested or not shown. Most compounds without a hit are left out; they make up all but 13% or so of the library. No stated cut-off is given here; in the data, active means inhibition above about 30%; inactive means the rest.
SMILES,USP28 block,USP8 inh,OTUD3 inh,USP30 block,USP17 block
CC(C)c1ccc(NC(=O)C2CCCN(S(=O)(=O)Cc3cccc(Cl)c3)C2)cc1 (configuration not stated),-12.4,-1.3,-5.8,-14.4,2.5
COc1ccccc1CCNc1ccc2c(cc1=O)[C@@H](NC(C)=O)CCc1cc(OC)c(OC)c(OC)c1-2,-4.6,19.3,-22.0,-108.4,1.0
COc1ccccc1C(=O)N1CCC(S(=O)(=O)c2ccc(-c3ccco3)cc2)CC1,25.5,53.4*,15.5,26.5,56.2*
Cc1nn(C)c(C)c1CN1CCOC(c2cccc(N(C)C)n2)C1 (configuration not stated),-10.8,0.5,-6.1,0.0,-5.6
Cc1cc(SCc2ncon2)c(C)cc1Cl,69.0*,10.3,11.2,12.4,/
O=C(Nc1cccnc1)c1[nH]nc2c1COc1ccccc1-2,-18.2,-10.1,-48.3,-223.2,-62.3
Cc1nc(-c2cccc(NC(=O)C3CC(=O)N(c4cccc(Cl)c4)C3)c2)no1 (configuration not stated),6.1,31.4*,3.5,23.8,21.3
O=C(CSc1nnc2sc3ccccc3n12)NCc1ccc2c(c1)OCO2,-0.8,-14.1,6.4,19.8,31.7*
O=C(Cc1c[nH]c2ncccc12)NC1CCCC1,4.3,-3.0,-0.3,-16.1,-4.4
CCn1c(C(=O)O)c(CNCc2ccc3c(c2)OCO3)c2ccccc21,4.1,0.2,5.7,4.0,6.6
Cc1ccc(-n2c(=O)c3ccc(C(=O)NCc4ccco4)cc3n(CC(=O)NCCC3=CCCCC3)c2=O)cc1,-24.4,42.9*,-15.1,-47.8,-4.3
COc1ccccc1CNC(=O)c1csc(C(=O)N2CCCC2)n1,9.0,0.2,1.9,-12.8,-0.3
O=C(CSc1ncnc2c1oc1ccccc12)NC1CCCCC1,11.2,9.0,13.6,32.5*,11.4
COc1ccc(N2CCN(Cc3cc(=O)oc4cc(OC)ccc34)CC2)cc1,-9.0,-16.7,-6.9,-15.1,-5.6
Cc1cccc(-c2nn(-c3ccccc3)c3c2c(C)cc(=O)n3CC(=O)N2CCOCC2)c1,-16.2,6.0,-13.6,-9.7,-1.5
Cc1nc2nc(CNc3ccccc3)nn2c(C)c1Cl,46.9*,21.6,8.9,20.7,13.2
O=C(Cn1c(COc2ccccc2)nc2ccccc21)Nc1cc(Cl)cc(Cl)c1,12.1,73.4*,8.1,30.6*,16.2
C=Cc1ccc(Cn2cccc(S(=O)(=O)N3CCCC3)c2=O)cc1,48.8*,-12.7,0.1,-58.6,62.7*
O=C(CCCCn1c(=O)c2ccccc2n(CC(=O)Nc2ccc(Br)cc2F)c1=O)NCc1ccco1,-250.2,-230.9,-172.4,i,-133.8
COc1ccccc1C(=O)N1CC2CN(S(=O)(=O)c3ccc(C)cc3)CC(C1)O2,-10.8,5.4,-0.3,-8.6,-10.2
O=C(Nc1ccc(-c2cn3ccsc3n2)cc1)c1ccccc1Br,16.8,-24.4,12.7,36.9*,17.1
O=C(Nc1ccc(OCc2ccccc2)cc1)c1c(F)cccc1Cl,12.6,-26.5,1.2,25.1,-1.1
COc1ccc(OCC(=O)N(Cc2cccc3ccccc23)c2ccccn2)cc1,-4.2,-7.7,0.5,4.2,-3.8
CCN1C(=O)COc2ccc(NC(=O)c3ccc(OCc4nonc4C)cc3)cc21,70.4*,8.0,3.3,19.4,21.6
CC(C(=O)Nc1ccc(F)cc1F)C1CCN(C(=O)Nc2ccccc2)CC1 (configuration not stated),-20.3,5.5,-14.9,-73.9,-17.9
SMILES,USP28 block,USP8 inh,OTUD3 inh,USP30 block,USP17 block
Cc1cc2nc(NC(=O)NC3CCCCC3)sc2cc1C,13.6,-233.3,24.9,35.8*,-39.0
CC(C)CCN1Cc2c(C(=O)NCc3ccccc3)ncn2-c2ccccc2S1(=O)=O,23.4,18.3,25.7,41.9*,18.5
CC(=O)Nc1ccc2c(c1)nc(CCN1CCN(c3ccc(F)cc3)CC1)n2C,1.3,-25.3,5.6,2.6,0.2
COc1ccc(Cl)cc1NC(=O)CC(NCCc1ccccc1)C(=O)O (configuration not stated),13.7,21.4,14.7,18.0,17.5
CCCOc1ccccc1C1C2=C(CC(C)(C)CC2=O)Nc2ccccc2N1C(=O)c1ccccc1 (configuration not stated),/,6.6,-1.0,/,0.1
Cc1ccc(Cc2nc(-c3ccc(S(=O)(=O)N4CCOCC4)cc3)no2)cc1,-3.1,-20.2,-3.5,0.6,-5.2
O=C(Oc1ccc(F)cc1)c1cc(-c2ccc3c(c2)OCCO3)on1,2.3,55.1*,6.6,0.0,4.4
Cc1ccc2nc(CCc3ccc(NS(=O)(=O)c4ccc(F)c(Cl)c4)cc3)[nH]c2c1,14.0,-17.7,-12.5,7.8,19.1
Cc1cc(C)n2nc(CNc3cccc(Cl)c3)nc2n1,73.5*,5.7,2.7,9.7,10.9
COC(=O)c1ccccc1NC(=O)CSc1ncnc2c1oc1ccccc12,-4.3,14.4,9.6,32.7*,12.7
O=C(CSc1n[nH]c2nc3ccccc3n12)Nc1ccc2c(c1)OCO2,37.3*,30.3*,1.2,0.9,-28.0
CCCn1cc(C(=O)N2CCC3(CC2)CC2(CO3)Nc3ccccc3-n3cccc32)c(C)n1 (configuration not stated),9.5,93.9*,6.8,4.8,66.8*
CCNc1nc(SCc2ccc(C)cc2)nc2c1CCCC2,27.0,13.5,10.6,38.8*,17.6
COc1ccc(S(=O)(=O)c2c[nH]c3ccc(C)cc3c2=O)cc1Cl,23.5,-6.9,2.2,14.6,37.2*
Cc1nc(-c2cccc(S(=O)(=O)NCc3ccc(F)cc3)c2)no1,5.8,1.7,4.0,4.2,1.0
CCCc1ccc(C(=O)[C@@H]2[C@@H](C(=O)c3cccs3)N3c4ccc(C)cc4C(C)=C[C@@H]3[C@@]23C(=O)Nc2ccccc23)cc1,-0.6,66.7*,-16.7,-69.2,12.2
COc1ccccc1NC(=O)CSc1ncnc2c1oc1ccccc12,-11.4,4.6,-7.9,-20.6,-5.2
CCN(CC)c1ccc(NC(=O)c2cc(=O)[nH]c3ccccc23)cc1,-12.0,16.5,-8.5,-26.5,-7.0
CN1c2ccccc2-c2ccccc2C12C=Cc1cc([N+](=O)[O-])ccc1O2 (configuration not stated),4.6,-9.9,-7.4,-25.9,-3.5
Cc1cc(C)c2sc(NC(=O)c3ccc4c(c3)OCO4)nc2n1,-209.0,-39.1,-178.1,i,-53.6
N#Cc1ccc(/C=C/c2nc3ccccc3n2Cc2ccc(F)cc2)cc1,-7.9,-3.1,-19.6,-41.5,2.8
COc1cc(CNc2ncc(-c3cccc([N+](=O)[O-])c3)n2C)cc(OC)c1O,-33.5,-156.4,-3.2,-32.6,-41.5
COc1ccc(-c2cc3nc([C@H](C)NC(=O)Cc4cccc(F)c4)nn3cn2)cc1,12.4,9.2,16.7,59.5*,36.8*
O=C1CC(c2ccccc2)n2nc(NC(=O)c3ccccc3)nc2N1 (configuration not stated),10.1,6.5,6.3,10.7,4.7
